The text below walks through data of ChEMBL document CHEMBL3988442, “University of Dundee, Small-Polar-MMV Screening Library” (2021).

Hit rate of the full screen: of about 48,000 compounds, about 13,000 (27%) showed an effect of 50% or more. The list shows a part of the results.

In this test the test system is Wolbachia pipientis. The experiment in a line: Anti-Wolbachia Cell-Based Screen. The format is functional. More on the design: scale not given: in the data most compounds retested in dose-response had high values. The following applies: 5 µM.
As to `Cc1nn(C)c2cnn(CC(=O)NCCc3ccccc3)c12`, the “Percent Effect” value is -4.573%.

For `CN(Cc1cccc(F)c1)C(=O)CN1CCCCC1Cn1cncn1` (stereo not given), the “Percent Effect” value is -4.656%. For the compound `Cc1nn(C)cc1-c1ccnc(N2CCSCC2)n1`, the “Percent Effect” value stood at -11.35%.

Take `O=C(NCCCN1CCOCC1)c1ccn(-c2ccc3ccccn23)n1.O=C(O)C(F)(F)F`: the “Percent Effect” value was -6.828%. For the compound `Cc1cccc(CN2C[C@@H]3CN(C4CCOCC4)C[C@@H]3C2=O)c1.O=C(O)C(F)(F)F`, the “Percent Effect” value was 2.907%. The figure for `O=C(CCc1ccsc1)N1CCC(Nc2cccnn2)CC1` is 87.13%; for `Cc1cc(C(=O)NC2(c3ccc(Br)cc3)CC2)n(C)n1` it is 77.44%.

Take `Cc1cc(C)c(Cn2cncn2)cc1CN1CC[C@H]2CC[C@@H](C1)N2`: the “Percent Effect” value is given as 27.46%. The value for `Cc1ccc(CN2C[C@H](N(C)Cc3cncnc3)[C@H]3OCCC[C@H]32)o1` was -12.1%; that for `CN1CCC(C(=O)N2CCC(=Cc3cccc(F)c3)CC2)CC1=O` (stereo not given) was -1.128%; that for `O=C(c1cnccn1)N1CCC2(CCN(Cc3ccsc3)CC2)CC1` was 105.9%. The figure for `Cc1cc(C)n(CCC(=O)N2CCCCC2c2nccs2)n1` (stereo not given) is 97.13%.

Turning to `CN(C)c1ncc(-c2cncnc2)c(C2CNCCO2)n1.Cl` (stereo not given), the “Percent Effect” value is on record as 130%. In the case of `NC(=O)C(NCCc1ccc(Cl)s1)c1ccccc1` (stereo not given), the “Percent Effect” value is 0.1259%. Take `Cc1nc2cc(-c3nccn3C)nn2c(N2CCCC(O)C2)c1C.Cl` (stereo not given): the “Percent Effect” value came out at 80.29%. In the case of `Cc1nc(CN2CCOCC3(CCCN(c4cnccn4)C3)C2)cs1.O=C(O)C(F)(F)F` (stereo not given), the “Percent Effect” value amounted to -4.433%. The figure for `COCCNC(=O)C[C@@H]1COC[C@H]2CN(C(=O)c3cnccn3)C[C@@H]12` is -3.747%; for `COc1cccc([S+]([O-])CC(=O)NCc2cc(F)cc(F)c2)c1` (stereo not given) it is -14.98%. The value for `Cn1ccnc1CN(CCO)C(=O)c1cnc2ccccc2c1` was -19.73%; that for `Cc1noc(C)c1CS(=O)(=O)Cc1nc(C2CC2)no1` was -5.953%. Turning to `Cc1cc(N2CCC(n3cc(CCCO)nn3)CC2)ccn1`, the “Percent Effect” value is 1.957%. The value for `CNC(=O)CN1CC[C@H]2CN(C(=O)c3cc[nH]n3)C[C@H]2C1.O=C(O)C(F)(F)F` was 106.6%.

Regarding `Fc1cccc(N2CCCC3(CN(Cc4ccccn4)CCO3)C2)c1.O=C(O)C(F)(F)F.O=C(O)C(F)(F)F.O=C(O)C(F)(F)F` (stereo not given), the “Percent Effect” value was determined as -3.088%. The figure for `CC(=O)N1CCC(C(=O)NCc2cc[nH]n2)(c2ccccc2)CC1` is 107.6%; for `Cc1oncc1C(=O)N1CC[C@H]2[C@@H]1CCC(=O)N2c1cccnc1.O=C(O)C(F)(F)F` it is -37.57%. The value for `CCN(CC)CCCN1CCN(c2nc(C)cnc2C)CC1` was 20.67%; that for `CCc1nc(CN(C)C2CCN(CCOc3ccccc3)C2)no1` (stereo not given) was 109.8%; that for `O=C(c1cc(Br)ccc1Cl)N1CCN(Cc2ccco2)CC1` was 8.904%. The figure for `c1ccc(C(CC2CN(Cc3ncc[nH]3)CCO2)c2ccccc2)cc1` (stereo not given) is 116.4%. Take `CCOCc1nn(C)c2c1CN(C(=O)c1ccno1)CC2`: the “Percent Effect” value is -1.809%.

For `NC(=O)COc1ccc(C2NC(=O)CN2Cc2ccc(Br)cc2)cc1` (stereo not given), the “Percent Effect” value is reported as 110.3%. As for `Cn1cc(CN2CCn3cc(CNC(=O)C4CCC4)nc3C2)cn1.O=C(O)C(F)(F)F`, the “Percent Effect” value was 18.03%. Consider `CNC(=O)CCc1cc(C)nc(C2CCCN2)n1` (stereo not given), for which the “Percent Effect” value is recorded as -4.947%. The figure for `CCN(CC1CCOC1)S(=O)(=O)Cc1ccccc1Cl` (stereo not given) is -1.168%; for `Cc1ccccc1CN(CCN(C)C)Cc1ccc(S(C)(=O)=O)cc1` it is -5.606%.

With `CCNc1ncc(C(=O)N(C)Cc2nc3cc(Cl)ccc3[nH]2)cn1`, the “Percent Effect” value is given as 4.323%. The figure for `COc1ccc(OCCN2CCOCS2(=O)=O)cc1` is -3.078%; for `CCCC(=O)NCc1cc(Br)c(OC)c(OC)c1` it is -2.36%. In the case of `Nc1nccnc1C(=O)N1CCN(CCOc2ccccc2)CC1`, the “Percent Effect” value is given as -15.87%. With `Cc1cnc(CNC(=O)CCCn2cnc3ccccc3c2=O)cn1`, the “Percent Effect” value is recorded as 123.4%. Turning to `Cc1ccn(CCNc2ncnc3c2CCN(S(C)(=O)=O)CC3)n1`, the “Percent Effect” value is given as 5.573%. The value for `COc1ccc(F)c(NCC(C)(C)S(C)(=O)=O)c1` was 34.79%; that for `Cc1cc(C(=O)N2CCCC3(CNC(=O)O3)C2)c2c(C)nn(C)c2n1` (stereo not given) was 2.308%; that for `CN(CC(=O)N1CCC(Oc2ccccc2)CC1)c1cnccn1` was -0.02384%. On to `COc1ccc(-c2n[nH]cc2CN(C)Cc2nccn2C)c(F)c1`, for which the “Percent Effect” value is reported as -1.077%.

`O=C(NCCN1CCOCC1)c1n[nH]c(=O)c2ccccc12`: the “Percent Effect” value stood at 6.871%.

As to `OCC(O)CSCc1cn(-c2ccc(F)c(Cl)c2)nn1` (stereo not given), the “Percent Effect” value was found to be 1.714%. The figure for `Cc1noc(C)c1CN1CC[C@H]2[C@@H]1CCC(=O)N2CC1CCOCC1.O=C(O)C(F)(F)F` is 107.1%.

Regarding `Cc1ccc(-c2nc(CC(=O)NCC(C)N3CCOCC3)cs2)o1` (stereo not given), the “Percent Effect” value was -1.179%. For `COc1ccc(OC)c(-c2nc(CN(C)Cc3nncn3C)c(C)o2)c1`, the “Percent Effect” value came to 0.1711%.
